# From PubChem
# Shown are actives, neighbours in structure and some others; about 3.3% of the full set was active somewhere.
# PLK1 kinase inh – inhibitors of human PLK1 kinase; P53350; recombinant PLK1 kinase, TR-FRET peptide phosphorylation; inhibition, % at 10 µM; 0.53% of 97,000 active;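 active = inhibition of 50% or more in the single-concentration screen; inactive = inhibition below 50%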;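 also: 0% = DMSO max control and 100% = H-89 dihydrochloride min control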
# Target sequence (P53350 whole entry, looked up): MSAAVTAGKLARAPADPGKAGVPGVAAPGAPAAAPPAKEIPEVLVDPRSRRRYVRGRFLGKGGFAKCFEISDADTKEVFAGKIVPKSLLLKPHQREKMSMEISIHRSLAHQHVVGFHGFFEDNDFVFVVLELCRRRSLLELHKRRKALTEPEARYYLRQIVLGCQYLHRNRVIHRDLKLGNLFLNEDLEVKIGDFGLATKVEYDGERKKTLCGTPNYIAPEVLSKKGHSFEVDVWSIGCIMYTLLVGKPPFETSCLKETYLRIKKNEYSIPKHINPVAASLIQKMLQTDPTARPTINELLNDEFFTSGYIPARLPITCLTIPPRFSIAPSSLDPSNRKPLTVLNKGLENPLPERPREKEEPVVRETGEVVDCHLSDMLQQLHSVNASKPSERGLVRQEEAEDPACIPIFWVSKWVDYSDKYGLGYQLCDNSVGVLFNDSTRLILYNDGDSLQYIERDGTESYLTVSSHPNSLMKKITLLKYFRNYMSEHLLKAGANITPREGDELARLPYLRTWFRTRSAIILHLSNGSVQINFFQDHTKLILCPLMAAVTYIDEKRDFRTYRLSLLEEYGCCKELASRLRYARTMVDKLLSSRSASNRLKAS
# Smad3 FoxH1 inh – blocks human Smad3 binding to FoxH1 peptide. 0.29% of 88,000 active. P84022. inhibition, % at 25 µM. TR-FRET Smad3/Dy647-FoxH1 peptide binding, europium anti-His;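 active = compounds that reduce the energy-transfer binding signal between the protein and its labelled peptide by more than half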;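 also: 0% = Smad3 plus labelled peptide maximal FRET and 100% = peptide-only background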
# ERb SRC1 inh – ER-beta (human) coactivator binding inhibition | 1.3% of 86,000 active | Q92731 | TR-FRET ER-beta LBD / SRC1-Cy5 peptide binding; receptor agonist-loaded with 1 µM estradiol | inhibition, % at 25.6 µM;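 active = compounds whose percent inhibition of the receptor-coactivator binding signal exceeds about 50% in the single-dose screen, limit read from the data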;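 also: 0% = receptor plus peptide wells without compound and 100% = peptide-only wells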
# ERa coact inh – blocks coactivator binding to human estrogen receptor alpha; 1.7% of 86,000 active; inhibition, % at 25.6 µM; TR-FRET ER-alpha LBD / SRC-1 peptide, estradiol-bound; in the data active = inhibition above about 50%;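 also: 0% = receptor plus peptide control and 100% = peptide only without receptor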
# ERa coact pot – ER-alpha (human) coactivator binding potentiation; AID 639; 1.3% of 86,000 active; coactivator binding (% of control), % at 25.6 µM; P03372; TR-FRET ERalpha-LBD/SRC-Cy5 coactivator binding, 2 h; 100 = basal binding, no effect; in the data active = activity above about 200%;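 also: binding measured in presence of low estradiol as agonist stimulus; 0% = peptide alone without receptor and 100% = receptor with peptide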
# PLK1 PBD inh – Plk1 (human) PBD binding inhibition. 0.13% of 97,000 active. inhibition, %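 (tested at about 20 µM)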. Plk1 PBD phosphopeptide binding, fluorescence polarization; in the data active = inhibition above about 34%, passing the limit was not always enough
# Starred values were filed as active, the others as inactive; x = not tested or not shown; [ ] = another dose, or the depositor's remark.
SMILES,PLK1 kinase inh,Smad3 FoxH1 inh,ERb SRC1 inh,ERa coact inh,ERa coact pot,PLK1 PBD inh
O=C(Nc1ccc2oc(-c3ccccc3Cl)nc2c1)c1ncn[nH]1,-4,4,50*[fluorescence artefact?],67*[fluorescence artefact?],224*[fluorescence artefact?],-19
COc1ccc(CC(NC(C)=O)C(=O)NC2CCN(C(=O)Nc3ccc(Cl)cc3)CC2)cc1OC (stereo not given),-12,79*,-15,-10,98,-10
Cc1nn(Cc2ccc(Cl)cc2)c(C)c1NC(=O)c1cc(-c2ccc3c(c2)OCO3)on1,-3,6,19,70*[fluorescence artefact?],74,-4
CC(=O)NCCOC(=O)Nc1cccnc1,-13,-4,12,1,96,-34
CCc1ccc(-n2nc3ccc(NC(=O)c4ccc5c(c4)OCO5)cc3n2)cc1,-30,4,14,37,362*[fluorescence artefact?],-7
CCOc1ccc(/C=C2/SC(=S)N(n3c(C)ccc3C)C2=O)cc1,-4,-6,-5,-2,111,-6
CN1CCCC[C@@H]1CCN1CCCCC1,x,-3,x,x,x,x
Cn1c(SCC(=O)N2CCCCC2)nc2c([nH]c3ccccc32)c1=O,-10,13,8,26,94,6
N#CC(C#N)=CNCCN1CCN(C=C(C#N)C#N)CC1,x,3,x,x,x,x
COc1ccc(C(=O)NC(=O)Nc2cc(C)ccn2)cc1,-12,44,-20,17,210*,0
N#Cc1ccc(NC(=O)c2cc3cc4c5c(c3oc2=N)CCCN5CCC4)cc1,x,11,49,64*,71,x
COc1ccc(C2C=C(c3ccc(C)c(C)c3)Nc3ncnn32)c(OC)c1OC (stereo not given),67*,-2,-7,-1,105,-4
CCOc1cccc2cc(-c3cn4cc(C)ccc4n3)c(=O)oc12,-4,45,50*,81*,126,9
Cc1cc(S(=O)(=O)Nc2cc(C)c(O)c(C)c2)c(C)s1,11,0,0,-17,107,-5
O=C(CSc1nnnn1-c1ccccc1)CC(=O)Nc1ccc(Cl)cc1,-2,-7,5,-3,120,-4
CCOC(=O)c1cnc(SCC(=O)Nc2nnc(CC)s2)nc1N,-13,6,1,-8,235*,-2
COc1ccc(C=Nc2c(O)ccc3ccccc23)cc1OC,x,0,x,x,x,x
CC1(C)CC(=O)c2cnc(NCC3CCCO3)nc2C1 (stereo not given),-4,-2,24,55*,106,10
Cc1nc2ccc(NC(=O)C3CCN(S(=O)(=O)c4cccs4)CC3)cc2s1,53*,4,-6,0,112,14
O=C(CCc1ccc(S(=O)(=O)N2CCOCC2)cc1)NCCCN1CCCC1=O,-5,-1,58*[fluorescence artefact?],22,94,16
COC(=O)c1cc2sccc2n1CC(=O)Nc1cc(OC)cc(OC)c1,-2,x,x,x,x,9
COCCCNC(=O)/C=C/c1ccc(Cl)cc1Cl,-1,x,x,x,x,14
NC(N)=NC(N)=Nc1c(F)c(F)c(F)c(F)c1F,x,56*,x,x,x,x
O=C(O)c1cccc(C(=O)O)c1S(=O)Cc1ccccc1 (stereo not given),x,27,x,x,x,x
CCN1CCN(CCNC(=O)CS(=O)(=O)Cc2nc(-c3ccc(C)cc3)oc2C)CC1,65*,7,0,-1,118,-9
SMILES,PLK1 kinase inh,Smad3 FoxH1 inh,ERb SRC1 inh,ERa coact inh,ERa coact pot,PLK1 PBD inh
Cc1nnc(NC(=O)CSc2nc3c(c(=O)n2CCc2ccccc2)SC(C)C3)s1 (stereo not given),x,-43,17,69*,83,x
Cc1cc2cc(C(c3nnnn3Cc3ccco3)N3CCCCC3)c(=O)[nH]c2cc1C (stereo not given),-2,23,11,3,176,-2
NC(N)=NC(N)=Nc1ccccc1 (tested in a mixture with another compound),x,60*,x,x,x,x
CC(=O)Nc1ccc(-c2nnc(SCC(=O)Nc3ccc4c(c3)oc3ccccc34)n2C)cc1,22,0,25,43,103,-22
O=C(O)Cn1cnc2scc(-c3cccs3)c2c1=O,20,-3,58*,38,64,-5
Nc1nc(N)nc(CCCc2nc(N)nc(N)n2)n1,x,-5,x,x,x,x
O=c1cc(N2CCOCC2)[nH]c(=O)n1Cc1ccc(F)cc1,69*,4,-7,-6,85,-17
COC(=O)CCC/C=C1/SCC(NC(=O)c2ccccc2)C1=O (stereo not given),-8,-2,4,5,100,-34
Cc1cn(CC[C@H](N)C(=O)O)c(=O)[nH]c1=O,x,-10,x,x,x,x
Clc1cccc(Cl)c1C(Nc1nncs1)Nc1nncs1,x,9,x,x,x,x
NC(Cc1ccccc1)=NCC(=O)O,x,-3,x,x,x,x
O=C(CSc1n[nH]c(-c2ccccc2)n1)c1ccc(O)c(O)c1,x,-4,77*[fluorescence artefact?],67*[fluorescence artefact?],49,x
C=CCn1c(O)c(C(CC)=NCc2cccnc2)c(=O)[nH]c1=O,3,7,50*,-1,112,-6
CNc1ccc(Br)cc(C(=O)/C=C/c2ccc3c(c2)OCO3)c1=O,23,x,x,x,x,-20
N#C/C(=C(/O)COC(=O)Cc1c[nH]c2ccccc12)c1nc2ccccc2[nH]1,-4,10,11,29,59,0
Cc1nnc(NCc2ccncc2)c2ccccc12,-18,4,50*[fluorescence artefact?],60*[fluorescence artefact?],179,7
S=C(S)NCCCn1ccnc1,x,11,x,x,x,x
CCOC(=O)Cc1c(C)[nH]c(=S)[nH]c1=O,2,-1,1,-7,119,-17
CCCOC(=O)CSc1nnc(-c2cc(OC)c(OC)c(OC)c2)o1,-11,-1,3,8,94,-1
CCCSc1nnc(NC(=O)Nc2ccc(F)cc2)s1,x,-2,8,11,247*,x
NC(Cc1ccccc1)(C(=O)O)C(=O)O,x,3,x,x,x,x
CCN1C(=O)/C(=C2/Sc3ccc(OC)cc3N2C)SC1=Nc1cccc(O)c1,9,3,64*,66*,152,8
Cc1cc2cc(CNS(=O)(=O)c3ccc4ccccc4c3)ccc2n1C,-11,4,-2,27,651*[fluorescence artefact?],17
CC(=O)CCc1c(C)c2cccc(C)c2[nH]c1=O,x,-1,82*[fluorescence artefact?],4,95,x
COC(=O)CCC/C=C1/SCC(NC(=O)c2ccccc2)C1O (stereo not given),-6,3,3,17,213*,17
